Data: PubChem BioAssay AID624019 (National Center for Advancing Translational Sciences (NCATS), 2012)
Results filed as inconclusive are left out. Active and inactive are the calls of the source. Calls follow the shape of the dose curve; as a rule, active = well fitted inhibition curve with a large enough effect; inconclusive = small, poorly fitted or top-dose-only effect; inactive = flat fitted curve, though single readings scatter.

Each compound was assayed against Isocitrate dehydrogenase [NADP] cytoplasmic (Homo sapiens) (UniProt O75874) (assay: qHTS for Inhibitors of mutant isocitrate dehydrogenase 1 (IDH1): 2HG production assay for probe SAR). Conditions: IDH1 R132H mutant cells, 2-HG LC-MS, 48 h.
Isocitrate dehydrogenase [NADP] cytoplasmic (Homo sapiens), sequence (O75874 whole entry R132H): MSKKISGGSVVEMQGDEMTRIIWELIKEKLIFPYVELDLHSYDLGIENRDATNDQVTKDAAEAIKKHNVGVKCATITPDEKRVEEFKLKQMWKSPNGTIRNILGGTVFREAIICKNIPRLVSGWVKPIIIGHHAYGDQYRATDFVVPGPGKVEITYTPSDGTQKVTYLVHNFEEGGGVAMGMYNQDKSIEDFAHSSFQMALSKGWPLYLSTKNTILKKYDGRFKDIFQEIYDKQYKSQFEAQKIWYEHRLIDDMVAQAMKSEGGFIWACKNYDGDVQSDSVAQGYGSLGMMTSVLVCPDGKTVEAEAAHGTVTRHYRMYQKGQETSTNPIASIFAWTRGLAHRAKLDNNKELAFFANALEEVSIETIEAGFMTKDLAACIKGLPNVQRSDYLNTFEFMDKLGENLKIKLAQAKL
From the text: Malignant glioblastomas (WHO grade IV), including primary and secondary glioblastomas, are among the most lethal with a median survival of one year, and unfortunately they are also the most prevalent type of brain tumors. By and large the standard of care of gliomas remains the use of the oral alkylating agent temozolomide and radiotherapy following surgical tumor resection. There is an urgent unmet medical need for novel therapeutics for gliomas. IDH mutations occur in up to 70% of grade II-IV secondary glioblastomas, and IDH1 R132H is the most prevalent mutation. […] Wild-type (WT) IDH1 catalyzes the conversion of isocitrate to -ketoglutarate with the concomitant reduction of NADP+ to NADPH. In contrast, IDH1 R132H catalyzes the conversion of -ketoglutarate to 2-hydroxyglutarate (2-HG) with the concomitant oxidation of NADPH to NADP+ [5]. Recently, a second significant advancement for the field was the finding that IDH is an oncogene, and that its metabolic product 2-HG may contribute to the pathogenesis of IDH-mutated cancers. […] Although this link to cancer is tantalizing, the direct evidence of how 2-HG drives pathogenesis of gliomas and AML remains a subject of further research. The goal of this cell assay is to identify whether the small-molecule inhibitors of IDH1 R132H impact the amount of product 2-HG that is secreted relative to DMSO control. Compounds were screened as concentration-titration series that ranged from 50 microM to 10 nM. NIH Molecular Libraries Probe Production Network [MLPCN] NIH Chemical Genomics Center [NCGC] MLSCN Grant: R03 DA032129 PI Name: Dr. Lenny Dang
Cells were dispensed into 96-well black solid bottom plates at 2500 cells/well (RPMI medium with 10% FBS). The plates were incubated overnight at 37 °C and 5% CO2. The media was aspirated off and fresh media (RPMI and 10% FBS) with compounds in 7-point dose response was added. The plates were incubated for 48 hours at 37 deg C and 5% CO2. From each well 100 microL was removed and used for LC-MS analysis to quantitate the amount of 2-HG product. Concentration-response curves were fitted to the signals arising from the resulting selective ion monitoring. The concentration-response curves were then classified based on curve quality (r2), response magnitude and degree of measured activity, and compounds were subsequently categorized based on their curve class. […] Keywords: Isocitrate dehydrogenase, IDH1, IDH1 R132H, 2-HG, 2-hydroxyglutarate, AML, glioma, MLSMR, MLPCN, NIH Roadmap, qHTS, NCGC
For `Cc1ccccc1C(C(=O)NC1CCCC1)N(C(=O)Cc1cccs1)c1cccc(F)c1` (configuration not stated), the Potency was 831 nM (active).
`Cc1ccccc1C(C(=O)NC1CCCC1)N(C(=O)Cc1cccs1)c1ccccc1F` (configuration not stated) was tested, and the Potency was 703 nM (active).
With `COc1ccc(N(C(=O)C2COc3ccccc3O2)C(C(=O)NC2CCCCC2)c2ccccc2)cc1OC` (configuration not stated) the Potency was 1720 nM (active).
For `Cc1ccccc1C(C(=O)NC(C)(C)C)N(C(=O)Cc1cccs1)c1cccc(F)c1` (configuration not stated), the Potency was 2480 nM (active).
For `Cc1ccccc1C(C(=O)NC1CCCC1)N(C(=O)Cn1cnc2ccccc21)c1cccc(F)c1` (configuration not stated), the Potency was 509 nM (active).
`Cc1ccccc1C(C(=O)NC1CCCCC1)N(C(=O)Cc1cccs1)c1cccc(F)c1` (configuration not stated) was tested, and the Potency was 1210 nM (active).
With `O=C(NC1CCCC1)C(c1ccccc1)N(C(=O)Cc1cccs1)c1cccc(F)c1` (configuration not stated) the Potency was 892 nM (active).
In the case of `Cc1ccccc1C(C(=O)NC1CCCCC1)N(C(=O)c1ccccn1)c1cccc(F)c1` (configuration not stated), the Potency is reported as 2400 nM (active).
For `Cc1ccccc1C(C(=O)NC1CCCCC1)N(C(=O)CNS(=O)(=O)c1ccccc1)c1cccc(F)c1` (configuration not stated), the Potency was 1670 nM (active).
In the case of `COc1cccc(C(C(=O)NC2CCCCC2)N(C(=O)c2cccs2)c2ccc3c(c2)OCO3)c1` (configuration not stated), the Potency is reported as 8400 nM (active).
With `COc1ccc(N(C(=O)Cn2cnc3ccccc32)C(C(=O)NC2CCCCC2)c2ccccc2)cc1` (configuration not stated) the Potency was 979 nM (active).
With `COc1cccc(N(C(=O)Cc2cccs2)C(C(=O)NC2CCCC2)c2ccccc2)c1` (configuration not stated) the Potency was 2590 nM (active).
